From PubChem BioAssay AID1159580 (chemical genetic matrix, 2015)
Where “and” joins values, the source holds several entries; their conditions need not be identical. Equal values may be shown once. Screen size: about 5,500 compounds; about 2,000 (36%) were called active. About 18% were inconclusive and are not listed. Cut-off read from the data, not from the text of the source: active = normalized growth mostly below about 0.91 (no sharp cut-off); inconclusive = no clear call, values can overlap the other calls; inactive = mostly above about 0.92. Some of the results follow.

Assay: chemical genetic growth profiling, strain panel (AID 1159580);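 note: tested at 20 µM; growth read once vehicle control cultures reached saturation at 30 °C; 1 = growth at the plate median or of vehicle wells; lower values mean less growth of the strain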
Details: S. cerevisiae deletion strains, growth OD

Measured: normalized growth

COc1ccc(-c2cc(C(F)F)nn2-c2ccc(S(N)(=O)=O)cc2)cc1F
inactive: locus YAL013W, strain DEP1, stronger effect = lower value 1 | locus YAL021C, strain ccr4, stronger effect = lower value 0.991 | locus YAL026C, strain drs2, stronger effect = lower value 1.02 | locus YAL030W, strain snc1, stronger effect = lower value 1.01 | locus YBL061C, strain skt5, stronger effect = lower value 1 | locus YBR009C, strain hhf1, stronger effect = lower value 1 | locus YBR021W, strain FUR4, stronger effect = lower value 1.02 | locus YBR023C, strain chs3, stronger effect = lower value 0.992 | locus YBR171W, strain sec66, stronger effect = lower value 1.01 | locus YBR229C, strain ROT2, stronger effect = lower value 1.01 | locus YBR231C, strain swc5, stronger effect = lower value 1.01 | locus YBR279W, strain paf1, stronger effect = lower value 1 | locus YCL011C, strain gbp2, stronger effect = lower value 1.01 | locus YCL016C, strain dcc1, stronger effect = lower value 0.992 | locus YCL029C, strain bik1, stronger effect = lower value 1.01 | locus YCL069W, strain vba3, stronger effect = lower value 1 | locus YCR088W, strain abp1, stronger effect = lower value 1 | locus YDL005C, strain med2, stronger effect = lower value 1 | locus YDL035C, strain GPR1, stronger effect = lower value 1.02 | locus YDL040C, strain nat1, stronger effect = lower value 1.01 | locus YDL074C, strain BRE1, stronger effect = lower value 0.997 | locus YDL101C, strain DUN1, stronger effect = lower value 1 | locus YDL134C, strain PPH21, stronger effect = lower value 0.994 | locus YDL185W, strain tfp1, stronger effect = lower value 1.01 | locus YDL192W, strain arf1, stronger effect = lower value 1.01 | locus YDR001C, strain nth1, stronger effect = lower value 1.02 | locus YDR069C, strain doa4, stronger effect = lower value 1.01 | locus YDR101C, strain arx1, stronger effect = lower value 1.01 | locus YDR137W, strain rgp1, stronger effect = lower value 1.04 | locus YDR150W, strain NUM1, stronger effect = lower value 0.999 | locus YDR159W, strain sac3, stronger effect = lower value 1.01 | locus YDR162C, strain NBP2, stronger effect = lower value 0.988 | locus YDR195W, strain ref2 0.988 | locus YDR297W, strain sur2, stronger effect = lower value 1.01 | locus YDR318W, strain mcm21, stronger effect = lower value 1.02 | locus YDR334W, strain swr1, stronger effect = lower value 1.02 | locus YDR335W, strain msn5, stronger effect = lower value 1 | locus YDR388W, stronger effect = lower value 1.02 | locus YDR392W, strain spt3, stronger effect = lower value 0.922 | locus YDR502C, strain sam2, stronger effect = lower value 0.996 | locus YEL003W, strain gim4, stronger effect = lower value 1 | locus YEL037C, strain rad23, stronger effect = lower value 1.01 | locus YEL061C, strain CIN8 (second series), stronger effect = lower value 1.01 | locus YEL061C, strain CIN8, stronger effect = lower value 1 | locus YER015W, strain faa2, stronger effect = lower value 0.987 | locus YER016W, strain bim1, stronger effect = lower value 1 | locus YER110C, stronger effect = lower value 1.03 | locus YER111C, strain swi4, stronger effect = lower value 0.999 | locus YER155C, strain BEM2 (second series), stronger effect = lower value 0.887 | locus YER155C, strain BEM2, stronger effect = lower value 0.998 | locus YER167W, strain BCK2, stronger effect = lower value 1.01 | locus YFR010W, strain ubp6, stronger effect = lower value 1.02 | locus YGL078C, strain dbp3, stronger effect = lower value 0.996 | locus YGL086W, strain mad1, stronger effect = lower value 1.03 | locus YGL167C, strain pmr1, stronger effect = lower value 0.999 | locus YGL173C, strain kem1, stronger effect = lower value 0.998 | locus YGL227W, strain vid30, stronger effect = lower value 1.01 | locus YGL240W, strain doc1, stronger effect = lower value 0.961 | locus YGL248W, strain PDE1, stronger effect = lower value 0.997 | locus YGL253W, strain hxk2, stronger effect = lower value 1.01 | locus YGR078C, strain PAC10, stronger effect = lower value 0.994 | locus YGR135W, strain pre9, stronger effect = lower value 0.982 | locus YGR229C, strain SMI1, stronger effect = lower value 0.989 | locus YGR252W, strain gcn5, stronger effect = lower value 1.08 | locus YHR013C, strain ard1, stronger effect = lower value 1.06 | locus YHR027C, strain rpn1, stronger effect = lower value 1.01 | locus YHR030C, strain SLT2, stronger effect = lower value 1.01 and 1.05 | locus YHR079C, strain IRE1 (second series), stronger effect = lower value 1.02 | locus YHR079C, strain IRE1, stronger effect = lower value 1.06 | locus YHR094C, strain hxt1, stronger effect = lower value 1.01 | locus YHR129C, strain ARP1, stronger effect = lower value 1 | locus YHR142W, strain chs7, stronger effect = lower value 0.999 | locus YHR200W, strain rpn10, stronger effect = lower value 1.02 | locus YIL066C, strain RNR3, stronger effect = lower value 1.01 | locus YIL073C, strain SPO22, stronger effect = lower value 1.07 | locus YIL125W, strain kgd1, stronger effect = lower value 1.01 | locus YIR030C, strain dcg1, stronger effect = lower value 1.01 | locus YJL092W, strain hpr5, stronger effect = lower value 1 | locus YJL095W, strain BCK1 (second series), stronger effect = lower value 0.997 | locus YJL095W, strain BCK1, stronger effect = lower value 0.996 and 1.02 | locus YJL115W, strain asf1, stronger effect = lower value 1.01 | locus YJL129C, strain trk1, stronger effect = lower value 0.967 | locus YJL134W, strain LCB3, stronger effect = lower value 1 | locus YJL154C, strain vps35, stronger effect = lower value 0.999 | locus YJL164C, strain tpk1, stronger effect = lower value 0.992 | locus YJL166W, strain qcr8, stronger effect = lower value 0.984 | locus YJL168C, strain set2, stronger effect = lower value 1.02 | locus YJL187C, strain SWE1 (second series), stronger effect = lower value 0.995 | locus YJL187C, strain SWE1, stronger effect = lower value 1 | locus YJR043C, strain POL32, stronger effect = lower value 1.03 | locus YJR066W, strain TOR1, stronger effect = lower value 1.01
